Measurements as given in PubChem BioAssay (NCATS).
Inconclusive results are not listed. A call without a number means that no potency is given here. The source made the active and inactive calls. Unless noted, calls follow the shape of the full dose curve.

Assays:
[1] = qHTS for Inhibitors of the Functional Ribonucleoprotein Complex (vRNP) of Lassa (LASV) Arenavirus: LASV Primary Screen - GLuc reporter signal (AID 1347082; calls by dose curve; tested in HEK293 reporter line; also: nearly all actives have a fitted effect of over 60% in size; also: potency is read from the fitted curve at half-maximal effect)
[2] = qHTS for Inhibitors of the Functional Ribonucleoprotein Complex (vRNP) of Lymphocytic Choriomeningitis Arenaviruses (LCMV): Viability assay - alamar blue signal for LCMV Primary Screen (AID 1347085; calls by dose curve; tested in HEK293 reporter line; also: nearly all actives have a fitted effect of over 80% in size; also: potency is read from the fitted curve at half-maximal effect)
[3] = target: Nucleoprotein (Lymphocytic choriomeningitis virus (strain Armstrong)) (UniProt P09992); test: qHTS for Inhibitors of the Functional Ribonucleoprotein Complex (vRNP) of Lymphocytic Choriomeningitis Arenaviruses (LCMV): LCMV Primary Screen - GLuc reporter signal (AID 1347086); also: nearly all actives have a fitted effect of over 70% in size; also: potency is read from the fitted curve at half-maximal effect
Chain of Nucleoprotein (Lymphocytic choriomeningitis virus (strain Armstrong)) (P09992 whole entry, looked up): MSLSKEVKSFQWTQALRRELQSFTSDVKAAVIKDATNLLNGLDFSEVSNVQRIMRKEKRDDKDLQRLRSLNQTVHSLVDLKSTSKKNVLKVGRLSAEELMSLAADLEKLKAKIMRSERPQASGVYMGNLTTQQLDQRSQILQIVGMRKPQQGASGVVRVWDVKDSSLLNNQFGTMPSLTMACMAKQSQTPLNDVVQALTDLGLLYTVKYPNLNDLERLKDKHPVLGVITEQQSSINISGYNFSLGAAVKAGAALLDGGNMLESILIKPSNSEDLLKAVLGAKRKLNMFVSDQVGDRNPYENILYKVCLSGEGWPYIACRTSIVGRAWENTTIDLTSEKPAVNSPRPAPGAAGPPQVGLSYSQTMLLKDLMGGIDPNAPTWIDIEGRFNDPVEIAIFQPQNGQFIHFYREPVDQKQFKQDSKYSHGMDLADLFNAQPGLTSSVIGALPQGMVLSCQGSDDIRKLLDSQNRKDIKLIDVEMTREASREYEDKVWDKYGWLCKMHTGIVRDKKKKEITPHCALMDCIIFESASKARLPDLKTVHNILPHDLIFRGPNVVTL

[4] = target: Alpha-galactosidase (Coffea arabica) (UniProt Q42656); test: Counterscreen for Glucocerebrosidase Inhibitors: qHTS Assay for Coffee Bean alpha-Galactosidase at pH 4.5 (AID 957; active = well fitted curve in the direction sought with a large enough effect; an effect the other way counts as inactive or inconclusive)
Chain of Alpha-galactosidase (Coffea arabica) (Q42656 whole entry, looked up): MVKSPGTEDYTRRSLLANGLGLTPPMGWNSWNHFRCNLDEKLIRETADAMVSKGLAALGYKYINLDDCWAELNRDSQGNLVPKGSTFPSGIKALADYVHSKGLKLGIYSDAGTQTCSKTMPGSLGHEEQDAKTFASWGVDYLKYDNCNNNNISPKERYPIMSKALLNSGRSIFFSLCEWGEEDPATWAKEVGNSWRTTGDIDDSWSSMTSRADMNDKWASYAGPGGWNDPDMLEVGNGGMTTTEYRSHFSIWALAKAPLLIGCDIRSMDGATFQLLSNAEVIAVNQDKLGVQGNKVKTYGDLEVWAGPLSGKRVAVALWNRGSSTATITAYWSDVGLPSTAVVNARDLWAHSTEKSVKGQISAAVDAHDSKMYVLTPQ
Method in brief: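 AC50 values derive from Hill-equation modeling of concentration-response data, normalized to no-enzyme and full-activity controls. The pH 4.5 citrate assay used 2 nM coffee bean enzyme and 80 uM fluorogenic substrate for 20 min.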

[5] = target: Alpha-galactosidase (Coffea arabica) (UniProt Q42656); test: Counterscreen for Glucocerebrosidase Inhibitors: qHTS Assay for Coffee Bean alpha-Galactosidase at pH 5.9 (AID 998; active = well fitted curve in the direction sought with a large enough effect; an effect the other way counts as inactive or inconclusive)
Method in brief: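 Green coffee bean enzyme (2 nM) with 4-methylumbelliferyl alpha-D-galactopyranoside (80 uM) in 50 mM citric acid, 0.005% Tween-20, pH 5.9, 20 min at room temperature; compounds 0.7 nM–77 uM. Stopped at pH 10, fluorescence Ex365/Em440; Hill-fit AC50.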

[6] = Validation screen for inhibitors of Lassa infection (AID 463096)
[7] = Inducers of the Endoplasmic Reticulum Stress Response (ERSR) in human glioma: Validation (AID 504836; active = well fitted curve in the direction sought with a large enough effect; an effect the other way counts as inactive or inconclusive)
Method in brief: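 Stably transfected U87-MG glioma cells carrying a GRP78-based luciferase sensor; 16 h compound incubation. Luminescence end-point read 10 min after Bright-Glo addition at room temperature.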

[8] = qHTS for Inhibitors of the Functional Ribonucleoprotein Complex (vRNP) of Lassa (LASV) Arenavirus: Viability assay - alamar blue signal for LASV Primary Screen (AID 1347083; calls by dose curve; tested in HEK293 reporter line; also: nearly all actives have a fitted effect of over 80% in size)
[9] = Confirmatory qHTS for activators (rescue) of SARS-CoV-2 Cytopathic Effect (CPE) (AID 1508606); also: nearly all actives have a fitted effect of over 70% in size; also: potency is read from the fitted curve at half-maximal effect
[10] = Cytotoxicity counterscreen for inhibitors of SARS-CoV-2 cell entry (AID 1645845); also: nearly all actives have a fitted effect of over 50% in size; also: potency is read from the fitted curve at half-maximal effect
Method in brief: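 HEK293-ACE2 cells (Expi293F stably expressing human ACE2) seeded overnight, then compound for 1 h plus 48 h at 37C. Viability as ATP content by luminescence; normalized to wells with cells and media-only wells.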

[11] = Primary qHTS to identify inhibitors of SARS-CoV-2 cell entry (AID 1645846); conditions: activity change, negative = inhibition: at 57.1 µM (top of the series) unless noted; also: nearly all actives have a fitted effect of over 45% in size; also: potency is read from the fitted curve at half-maximal effect
Method in brief: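 Inhibition of spike-mediated entry was scored in human ACE2-transfected Expi293F cells. Particles were MLV-pseudotyped with Wuhan-Hu-1 S carrying a 19-aa C-terminal deletion; signal was luciferase after two days, scaled between spike PP and fusion-protein-free PP.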

[12] = Confirmatory qHTS for VERO E6 Cytotoxicity Assay: Counterscreen for SARS-CoV-2 CPE Assay (AID 1508605); also: potency is read from the fitted curve at half-maximal effect; nearly all actives have a fitted effect of over 60% in size
[13] = Confirmatory qHTS to identify inhibitors of SARS-CoV-2 cell entry (AID 1645844); also: potency is read from the fitted curve at half-maximal effect; nearly all actives have a fitted effect of over 45% in size
Method in brief: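 HEK293-ACE2 cells were pretreated 1 h with compound, then infected with MLV-based pseudoparticles bearing C-terminally truncated Wuhan-Hu-1 spike for 48 h at 37C; luciferase luminescence normalized to spike PP and bald PP wells.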

SMILES: C=C1C[C@H](OC(=O)C(C)(O)CCl)C2C(=C)C(=O)O[C@@H]2C2C1C[C@H](O)[C@]2(O)CCl (stereo not given in full)
- Potency [1]: inactive
- Potency [2]: inactive
- Potency [3]: inactive

SMILES: COc1cc(C(=O)O[C@H]2C/C(C)=C/CC[C@@]3(C)O[C@@H]3[C@H](O)[C@@H]2C(C)C)cc(OC)c1OC
- Potency [1]: inactive
- Potency [2]: inactive
- Potency [3]: inactive

SMILES: Nc1ccc(S(=O)(=O)Nc2ncccn2)cc1
- Potency [1]: inactive
- Potency [2]: inactive
- Potency [3]: inactive

SMILES: Oc1ccc2c(c1)OCC1(O)Cc3cc(O)c(O)cc3C21 (stereo not given)
- Potency [1]: inactive
- Potency [2]: inactive
- Potency [3]: inactive

SMILES: O=C1NC(=O)C(=Cc2ccc(-c3ccc(F)cc3O)o2)S1
- Potency [1]: inactive
- Potency [2]: inactive
- Potency [3]: inactive

SMILES: COc1ccc(-c2cc(=O)c3c(OC)c(OC)c(OC)c(OC)c3o2)cc1
- Potency [1]: inactive
- Potency [2]: inactive
- Potency [3]: inactive

SMILES: CC(=O)O[C@@]12CO[C@H]1C[C@H](O)[C@@]1(C)C(=O)[C@H](O)C3=C(C)[C@@H](OC(=O)C(O)[C@@H](NC(=O)OC(C)(C)C)c4ccccc4)C[C@@](O)([C@@H](OC(=O)c4ccccc4)[C@@H]21)C3(C)C (stereo not given in full)
- Potency [1]: inactive
- Potency [2]: inactive
- Potency [3]: inactive

SMILES: Cn1cc(C2=C(c3ccc(Cl)cc3Cl)C(=O)NC2=O)c2ccccc21
- outcome [4]: inactive
- outcome [5]: inactive
- Potency [6]: inactive
- outcome [7]: inactive
- Potency [1]: inactive
- Potency [8]: inactive

SMILES: C=CC(=O)Nc1cc(NC(=O)c2ccc(C)c(NC(=O)c3ccno3)c2)cc(C(F)(F)F)c1
- Potency [1]: inactive
- Potency [2]: inactive
- Potency [3]: inactive

SMILES: COc1ccc(Cc2ccc(NC(N)=O)cc2)cc1-c1cccc(Cl)c1
- Potency [1]: inactive
- Potency [2]: 9.68 µM (active)

SMILES: NC/C=C\C(=O)O
- outcome [4]: inactive
- Potency [6]: inactive
- outcome [7]: inactive
- Potency [1]: inactive
- Potency [8]: inactive

SMILES: COc1cc(O)c2c(=O)c(-c3ccc(O[C@@H]4O[C@H](CO)[C@@H](O)[C@H](O)[C@H]4O)cc3)coc2c1
- Potency [1]: inactive
- Potency [2]: inactive
- Potency [3]: inactive

SMILES: O=C1NC(=O)C(=Cc2ccc(-c3ccc(F)cc3)o2)S1
- Potency [1]: inactive
- Potency [2]: inactive
- Potency [3]: inactive

SMILES: O=C(C=Cc1ccccc1O)c1ccccc1O
- Potency [1]: inactive
- Potency [2]: inactive

SMILES: Cn1cc(-c2ccncc2)c(-c2ccc(OCc3ccc4ccccc4n3)cc2)n1
- Potency [1]: 21.7 µM (active)
- Potency [2]: inactive
- Potency [3]: 21.7 µM (active)
- Potency [9]: inactive

SMILES: COc1cc2c(oc(=O)c3cc(C)cc(OC)c32)c2c(C3OC(C)C(O)C(C)(O)C3O)ccc(O)c12 (stereo not given)
- Potency [1]: inactive
- Potency [2]: inactive
- Potency [3]: inactive

SMILES: COC1C(O)C(C)OC(OC2CCC3(C=O)C(CCC4C3CCC3(C)C(C5=CC(=O)OC5)CCC43O)C2)C1O (stereo not given)
- Potency [1]: inactive
- Potency [2]: inactive
- Potency [3]: inactive

SMILES: Clc1cc(Cl)cc(CNc2ncncc2-c2ccc3c(c2)OCO3)c1
- Potency [1]: inactive
- Potency [2]: inactive
- Potency [3]: inactive
- Potency [10]: inactive

SMILES: NS(=O)(=O)c1ccc(Nc2nc(OCC3CCCCC3)c3[nH]cnc3n2)cc1
- Potency [1]: inactive
- Potency [2]: inactive
- Potency [3]: inactive
- Potency [10]: inactive

SMILES: COc1cc2c(cc1OC)-c1cc3cc(OC)c(OC)cc3c(=O)n1CC2
- Potency [1]: inactive
- Potency [2]: inactive
- Potency [3]: inactive

SMILES: CN(C)C(=O)[C@H](O)[C@H](Cc1ccccc1)NC(=O)c1cc2cc(Cl)ccc2[nH]1
- Potency [1]: inactive
- Potency [2]: inactive
- Potency [3]: inactive
- Potency [10]: inactive
- activity change, negative = inhibition [11]: -8.95%

SMILES: N[C@H](CSC(c1ccccc1)(c1ccccc1)c1ccccc1)C(=O)O
- Potency [1]: inactive
- Potency [2]: inactive
- Potency [3]: inactive
- Potency [10]: inactive
- activity change, negative = inhibition [11]: -15.9%

SMILES: Cc1cccc(Nc2nc(-c3ccncc3)cs2)c1
- Potency [1]: inactive
- Potency [2]: inactive
- Potency [3]: inactive
- Potency [12]: 10 µM (active)
- Potency [9]: 0.794 µM (active)
- Potency [13]: 4.29 µM (active)
- Potency [11]: 10 µM (active)

SMILES: O=C1NC(=O)C(=Cc2ccc3nccnc3c2)S1
- Potency [1]: inactive
- Potency [2]: inactive
- Potency [3]: inactive

SMILES: C=CC(=O)Nc1cccc(Sc2nc(Nc3ccc(N4CCN(C)CC4)cc3)ncc2Cl)c1
- Potency [1]: inactive
- Potency [2]: inactive
- Potency [3]: inactive
- Potency [10]: 8.91 µM (active)
- Potency [11]: 3.98 µM (active)

SMILES: COc1cc2c(Nc3ccc(NC(=O)c4ccccc4)cc3)ncnc2cc1OCCCN1CCOCC1
- Potency [1]: inactive
- Potency [2]: inactive
- Potency [3]: inactive
- Potency [11]: 7.94 µM (active)

SMILES: CC(C)n1cnc2c(NCCc3ccc(O)cc3)nc(-c3csc4ccccc34)nc21
- Potency [1]: inactive
- Potency [2]: inactive
- Potency [3]: inactive
- activity change, negative = inhibition [11]: -45.8%

SMILES: C[C@]12CC[C@H]3C(=CCc4cc(O)ccc43)[C@@H]1CCC2=O
- Potency [1]: inactive
- Potency [2]: inactive
- Potency [3]: inactive

SMILES: COc1cc(C(C)C)c2c(c1)S(=O)(=O)N(COc1cc(=O)n3cccc(OCCN4CCCCC4)c3n1)C2=O
- Potency [1]: inactive
- Potency [2]: inactive
- Potency [3]: inactive
- Potency [10]: inactive
- activity change, negative = inhibition [11]: -36.9%

SMILES: NC(=O)c1cccc2[nH]c(-c3ccc([C@H]4CCCN4)cc3F)nc12
- Potency [1]: inactive
- Potency [2]: inactive
- Potency [3]: inactive
- Potency [10]: 11.2 µM (active)
- Potency [11]: 31.6 µM (active)

SMILES: Cc1nc(NC(=O)N2CCC[C@@H]2C(N)=O)sc1-c1csc(C(C)(C)C)n1
- Potency [1]: inactive
- Potency [2]: inactive
- Potency [3]: inactive

SMILES: CCn1c(C(=O)N(C2CC2)C2CC2)cc2c3c(ncn3C)c(Nc3cc(C)n(C)n3)nc21
- Potency [1]: inactive
- Potency [2]: inactive
- Potency [3]: inactive
- Potency [10]: inactive
- activity change, negative = inhibition [11]: -14.3%
